Results: the supplement of paper PMC6555819

Experiments:
Experiment in all cases: PBM binding z-score (relative to random genomic background probes); higher = stronger binding; sequences stand for … in GC…GCGATTGACAGCGTAGAATGAAGG
[1] = tested on: FXR:RXRa (NR concentration 270 nM, RXRa partner concentration 90 nM)
In short: (§1)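 Binding z-scores take random background probes as their reference. They come from custom Agilent 4×180K protein-binding microarrays incubated 1 h with ligand-free nuclear receptor dimers, with antibodies against each partner (one per run) detecting binding. Scanned fluorescence was regression-normalized.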

[2] = tested on: LXRa:RXRa (NR concentration 270 nM, RXRa partner concentration 90 nM)
In short: as §1

[3] = tested on: LXRa homodimer (NR concentration 270 nM)
In short: as §1

[4] = tested on: LXRb:RXRa (NR concentration 270 nM, RXRa partner concentration 90 nM)
In short: as §1

[5] = tested on: LXRb homodimer (NR concentration 270 nM)
In short: as §1

[6] = tested on: PPARa:RXRa (NR concentration 270 nM, RXRa partner concentration 90 nM)
In short: as §1

[7] = tested on: PPARg:RXRa (NR concentration 180 nM, RXRa partner concentration 90 nM)
In short: as §1

[8] = tested on: PPARg:RXRa 270nM:90nM, anti-RXR (NR concentration 270 nM, RXRa partner concentration 90 nM)
In short: as §1

[9] = tested on: PPARg:RXRa 30nM:10nM, anti-RXR (NR concentration 30 nM, RXRa partner concentration 10 nM)
In short: as §1

[10] = tested on: PPARg:RXRa 90nM:30nM, anti-RXR (NR concentration 90 nM, RXRa partner concentration 30 nM)
In short: as §1

Sequence	PBM binding z-score [1]	PBM binding z-score [2]	PBM binding z-score [3]	PBM binding z-score [4]	PBM binding z-score [5]	PBM binding z-score [6]	PBM binding z-score [7]	PBM binding z-score [8]	PBM binding z-score [9]	PBM binding z-score [10]
CCGACTGGGGCAGAACGGTTACCATACCATCCGG	-0.431	-0.676	-0.691	-0.711	-1.24	-0.574	0.748	-0.447	-0.36	-1.03
AGAATGAGGCTACCAAAGATCAGGGAAACGCTTG	-0.398	0.883	-0.337	-0.482	-1.07	0.361	0.85	0.0255	-0.0527	0.1
CTACCAAGGTGAACAAGGGCGTTGATTACTATTC	0.636	0.274	-0.543	0.44	-0.701	1.39	0.678	0.967	-0.0752	0.624
CCTACTGGGCCGAAAAGGTCATTGATGCCGATAA	3.42	4.38	2.91	3.93	0.134	4.47	1.7	3.34	0.611	2.39
GCTAGTTGGTCAGTAAAAAGTCACACACCGGTCG	0.351	0.195	0.138	-0.0134	-0.0534	0.217	0.434	0.856	0.159	0.726
CGAACGAGGGCATTAGTTGATAGCAAATGCCGAT	0.0908	-0.0116	-0.501	-0.0875	-0.766	0.595	0.83	0.432	0.0228	-0.0505
ACTATTTGTTGACTTAGGGCAACCGATACGACGC	0.226	0.188	0.404	0.344	1.56	0.197	0.97	0.737	0.434	0.364
TCGAGTAGGCTAGGGGCATTCAGAATGGCGTCGA	-0.172	-0.557	-0.903	-0.262	-1.16	0.162	-0.111	0.716	0.676	0.504
TCAGACAGGTGAAGGCAACTCAGGTACGCAGTCG	0.773	0.656	-0.307	0.471	-0.243	0.995	0.701	1.77	3.36	2.58
ATTTCTAGGTAAAGTTCAGTGAAAGATCGATAGA	1.69	2.17	1.41	1.4	1.27	2.82	3.19	4.21	2.41	4.03
ACTAGGAGGCCAAGGGTCACTCAAGATTAGTCCG	2.82	3.11	0.119	2.83	0.0149	4.59	8.49	7.94	7.43	8.35
AGTCAAAGTTCAAGACGAGGTAACGTAAAGCACG	6.21	5.72	2.72	3.19	0.519	4.72	6.2	6.17	3.81	5.35
CTACCAAGGTGAACAAGGTCGATGATTACTATTC	0.946	0.835	0.167	1.18	-0.531	2.13	1.2	0.941	0.12	0.353
ATCTCTAGGTAAAGATAGTTCACTGAATGCAAAT	0.402	4.91	1.11	1.37	0.641	1.26	0.98	0.827	0.387	0.797
TCATATAGGTAAACAGGTTAAAGTCCGTAAGTTA	0.775	1.24	0.749	1.34	0.393	2.69	2.85	3.9	4.25	3.91
TTATATAGGTAAACAGGTGAAAGTCCGTAAGTTA	0.62	0.679	0.481	0.738	0.246	3.31	5.61	4.75	2.93	4.41
ATCGAAAGTTCGTGAGGTGAGTATACAGAAAGGC	1.21	1.26	0.0798	0.398	-0.197	1.88	0.759	0.561	0.146	0.655
ACTATTAGCTGAGACGAGGGCAACCGATAGGTTG	0.185	-0.00873	0.0861	0.0453	0.238	0.0501	0.663	0.238	-0.205	0.302
ACTGACAGGTGAGTGAAGGTAACTCAGCTGGACG	0.406	0.0865	-0.418	-0.453	-0.767	0.153	0.398	0.0745	-0.305	-0.0738
TTACCAAGGTGAGCTGAGGTCGTTGAACCAACTC	1.78	1.48	-0.292	0.787	-0.885	1.88	0.111	0.783	-0.445	0.391
GCTAGCAGGCCATTTGGGCCACTCAATGACGGGC	-0.514	-0.935	-0.951	-1.27	-1.17	-0.573	0.102	-0.789	-0.989	-1.19
CCTTACCGGTCACTCCAGGTTATAGCATCGGAGT	2.6	6.15	4.71	2.67	1.65	1.3	0.603	0.901	0.0814	0.653
TCTGCTAGGTCAGTTGATCAGCTAACGAGCTGCC	0.721	0.672	-0.553	0.169	-0.0241	0.983	0.167	1.28	1.07	1.27
ATCTCTAGGTAAAGTACAGTGAAAGATCGATAGA	0.412	0.617	0.207	0.131	0.745	0.0903	0.761	0.842	0.832	0.623
TCTATTAGTTGATTAGGGCAACTGAAACAGCGGA	0.195	0.677	0.0182	0.747	0.522	0.782	0.0466	1.87	3.5	2.6

Sequence	PBM binding z-score [1]	PBM binding z-score [2]	PBM binding z-score [3]	PBM binding z-score [4]	PBM binding z-score [5]	PBM binding z-score [6]	PBM binding z-score [7]	PBM binding z-score [8]	PBM binding z-score [9]	PBM binding z-score [10]
CCTATTAGTTAACCATAAGGGCAACCGAAGCTCG	0.323	0.341	0.429	0.249	0.486	0.386	0.374	0.215	0.166	0.0193
CTCGAAAGGTCGTGCTCAGGTGAGTATTCCAAAC	5.42	3.85	0.158	3.32	0.259	4.52	2.26	3.47	0.582	1.86
GATACAGGGTCAACGCCAGAGTACGCGTATTGAT	7	4.57	-0.128	3.91	0.0606	5.69	6.17	5.78	2.67	4.5
GGAACGAGGACAAGTTGATAGCAGAGTTTGATGG	0.526	-0.33	-0.0892	-0.534	-0.685	0.0298	0.641	-0.0478	-0.0459	-0.0367
CCTACTGGGCCAAAAAGGTCATTGAGGCCGATAA	3.73	4.24	2.98	4.11	0.134	4.69	3.3	3.92	1.27	3
CGTCCAAGGTCAAGGGTCAGTGAAGAGATGACGG	7.75	5.84	1.02	5	0.392	6.46	8.85	7.9	6.12	7.94
GCGACTGGGGCATCAGCAGTTTACCATAACTTAA	-0.0811	-0.328	-0.256	0.505	-0.674	0.605	0.756	1.18	-0.193	0.414
TATTGTAGATCAACAGGAGGTTAAGAAAGATCGA	0.217	1.55	0.577	1.03	0.546	1.46	0.641	0.531	0.596	0.68
AGAATGCGGTTATTAAGATCAGGGAATTGCGGTC	-0.258	-0.138	-0.259	-0.43	-0.728	-0.484	0.0333	-0.202	-0.149	-0.182
ATATGTAGGTTAGCTAGGGTCATTCAGACTAGGC	4.45	5.22	1.89	3.59	0.624	4.36	4.65	4.41	2.3	3.61
CGAACTAAGTCAAGGACAGTGAATCTCCGCACGC	-0.155	-0.206	-0.211	-0.441	-0.793	-0.228	0.372	-0.132	-0.287	-0.694
CCGACTGAGGCAAAGGTTACCATACTCAGTACGA	0.7	1.19	-0.159	1.48	-0.611	3.69	6.77	6.76	4.81	6.88
ACAGACAGGTGAGTGAAGGTAACTTAGCTGGACG	0.0414	0.0601	-0.497	-0.508	-0.62	-0.0817	0.693	-0.15	-0.0448	-0.0872
ACTCGTAGGACAAAGGTCAGAGCTACGCCAGTGA	3.9	4.29	1.39	3.3	0.607	5.11	7.99	7.75	6.47	8.26
ACTAGCAGGCCAAGGCTCACTCAAGATTAGTCCG	-0.393	-0.377	-0.331	-0.701	-0.95	-0.271	0.588	0.682	-0.134	0.168
ACTATTAGTTGAGTTAGGGCAACCGATACGACGC	-0.00299	-0.201	0.321	-0.189	0.544	-0.0901	0.832	0.293	0.372	0.303
GCTAGTTGATCAGTAAAAGGTCACACACCGGTCG	3.16	4.73	4.21	3.98	0.478	4.53	2.11	4.16	1.58	3.46
AAATGTAGGTTAGCTGGGGTCATTCAGACTAGGC	4.53	5.93	3.17	4.82	0.888	5.67	6.42	5.77	3.31	5.16
GCGACTGGGGCGAAGCAGGTTACCATAAGGTTGG	-0.35	-0.539	-0.81	-0.315	-1.13	0.234	0.378	-0.549	-0.972	-0.732
TAGCATAGGTCATGGGCCAGTATACCACGCGAAC	6.75	5.37	0.897	4.03	0.148	5.98	5.56	5.31	2.04	4.24
CAAACTAGGTCACAGAGGTCAAATTCCGTGCGTA	7.61	6.88	8.33	6.71	3.6	6.59	10.5	8.65	7.13	8.61
ACTAGCAGGCCAAGTTTGGGTCGCTCAAACAAAG	-0.398	-0.635	-0.922	-0.551	-0.759	-0.185	-0.746	-0.638	-1.08	-1.15
CCTACTGGGCAAAAGGTCATTGATTCCAATGCTC	4.38	5.09	3.89	4.36	0.466	5.57	10.4	9.29	9.17	9.67
CATACAGGGTCAGCTAGGCCAGAGAAGGGACGGC	4.68	2.97	-0.0685	2.27	0.339	4.4	3.38	3.06	0.62	1.82
